Shown is part of a subset that was picked to be rich in hits.
Glyco luc inh: blocks N-linked glycosylation in D54 reporter cells; D54 ERlucT glycosylation luciferase reporter, 24 h; percent of 100 nM tunicamycin response; reporter increase, % at 12.5 µM; 360,000 compounds, 0.23% hits; AID 588692;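 active = mean luciferase reporter signal, scaled so untreated is 0 and the glycosylation-blocking control 100, at or above a set limit in every replicate; inconclusive = mean reaches the limit but not every replicate does; inactive = mean below the limit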;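 note: luciferase carries N-glycosylation sites so blocking glycosylation raises the light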
DENV2 CPE: protects cells from dengue virus 2 cytopathic effect | DENV2-infected cells, cytopathic effect rescue, plate reader | CPE inhibition, % at 9.99 µM | 350,000 compounds, 1.7% hits | AID 651640; in the data active = CPE inhibition above about 20%, passing the limit was not always enough; inconclusive = no clear call, values can overlap the other calls; tested in BHK-21 cells
PglD inh: blocks C. jejuni PglD acetyltransferase activity | AID 602405 | inhibition, % at 12.5 µM | 360,000 compounds, 0.098% hits | purified PglD enzyme, DTNB colorimetric CoA detection; in the data active = inhibition above about 16%, passing the limit was not always enough; inconclusive = no clear call, values can overlap the other calls
Rtt109 HAT inh: C. albicans Rtt109 histone acetyltransferase inhibition; Q5AAJ8; purified Rtt109/Vps75, ThioGlo CoA-SH fluorescence, 4 h; inhibition, % at 34.9 µM; 330,000 compounds, 0.16% hits; AID 540336;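 active = inhibition of at least 50% in every replicate; inconclusive = best replicate reaches 50% inhibition but some replicates fall short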
Target sequence (Q5AAJ8 whole entry, looked up): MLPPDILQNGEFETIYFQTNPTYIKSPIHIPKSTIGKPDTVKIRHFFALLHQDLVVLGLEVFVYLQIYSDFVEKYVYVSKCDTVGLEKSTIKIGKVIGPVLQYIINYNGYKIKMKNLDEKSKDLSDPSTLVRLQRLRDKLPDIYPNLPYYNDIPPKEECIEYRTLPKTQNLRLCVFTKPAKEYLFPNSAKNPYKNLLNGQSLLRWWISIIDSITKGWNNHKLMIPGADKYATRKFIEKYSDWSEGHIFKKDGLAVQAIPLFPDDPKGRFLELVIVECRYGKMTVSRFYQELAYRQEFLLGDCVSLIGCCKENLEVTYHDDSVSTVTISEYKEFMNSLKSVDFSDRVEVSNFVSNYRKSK
Of the large screens only hits and unclear results are named; the others gave an inactive call.

Cc1noc(C)c1NC(=O)N(C)C[C@@H]1Oc2ccc(NS(=O)(=O)c3cccs3)cc2C(=O)N([C@@H](C)CO)C[C@H]1C	DENV2 CPE 37.6 (no result: Glyco luc inh, Rtt109 HAT inh)
O=C(NC1CCS(=O)(=O)C1)/C(=C\c1ccccc1)NC(=O)c1ccccc1 (centres undefined)	none (no result: DENV2 CPE, PglD inh)
CCCNC(=O)C[C@@H]1CC[C@@H]2[C@H](COC[C@H](O)CN2C(=O)c2ccccn2)O1	none (no result: Glyco luc inh, Rtt109 HAT inh)
COc1ccc(CN2C[C@@H](C)[C@@H](OC)CN(C)C(=O)c3cc(NC(=O)c4nc5ccccc5s4)ccc3OC[C@@H]2C)cc1	none (no result: Glyco luc inh, Rtt109 HAT inh)
CCCNC(=O)[C@@H]1[C@@H](CO)[C@@H]2Cn3c(ccc(-c4cccc(C(=O)N(C)C)c4)c3=O)[C@H]1N2	none (no result: Glyco luc inh, Rtt109 HAT inh)
COc1cc(C(=O)N/N=C/c2ccc3c(c2)c2ccccc2n3C)ccc1O	Glyco luc inh 34.0
Cc1ccc(F)cc1S(=O)(=O)N[C@H]1CCN(Cc2ccc(OC(C)C)cc2)C1	DENV2 CPE 29.1 (no result: Glyco luc inh, PglD inh, Rtt109 HAT inh)
O=C(C[C@H]1C[C@H]2c3cc(NC(=O)c4ccc5c(c4)OCO5)ccc3O[C@H]2[C@@H](CO)O1)NC1CCCCC1	none (no result: Glyco luc inh, Rtt109 HAT inh)
O=C(c1ccccc1-c1ccccc1)N1CCN(c2ccccn2)CC1	Glyco luc inh 50 (no result: DENV2 CPE)
CCCNC(=O)Nc1ccc2c(c1)OC[C@H](C)N(Cc1ccncc1)C[C@@H](C)[C@@H](OC)CN(C)C2=O	DENV2 CPE 45.1 (no result: Glyco luc inh, Rtt109 HAT inh)
Cc1ccc(N2C(=O)CC(N(O)C3CC(=O)N(c4ccc(C)cc4)C3=O)C2=O)cc1 (centres undefined)	none (no result: DENV2 CPE, PglD inh)
O=C(Nc1ccc2nc(-c3ccccn3)[nH]c2c1)C1CCCCC1	none (no result: DENV2 CPE)
Cn1cnc(S(=O)(=O)N2CCCCN3[C@H](CO)[C@@H](c4ccc(C#CC5CCCC5)cc4)[C@H]3C2)c1	none (no result: Glyco luc inh, Rtt109 HAT inh)
COc1cccc(C#Cc2ccc3c(c2)[C@@H]2[C@@H](CCN2S(=O)(=O)c2cccc(OC)c2)[C@@H](CO)N3)c1	none (no result: Glyco luc inh, PglD inh, Rtt109 HAT inh)
O=C(NC1CCC1)[C@H]1[C@H](CO)[C@H]2Cn3c(ccc(C4=CCCC4)c3=O)[C@H]2N1C(=O)C1CCC1	none (no result: Glyco luc inh, PglD inh, Rtt109 HAT inh)
CCCCCCC(=O)N(O)C1CC(=O)N(c2ccc(Cl)cc2)C1=O (centres undefined)	Glyco luc inh 61
O=C1OC(Oc2ccccc2)(c2ccccc2)c2ccccc21 (centres undefined)	none (no result: DENV2 CPE)
COc1ccccc1S(=O)(=O)N(C)C[C@H]1Oc2cc(C#CCC(C)C)ccc2S(=O)(=O)N([C@@H](C)CO)C[C@@H]1C	DENV2 CPE 102.9 (no result: Glyco luc inh, Rtt109 HAT inh)
COC(=O)[C@H]1[C@H](CO)[C@H]2Cn3c(ccc(C4=CCCCC4)c3=O)[C@H]2N1Cc1cccnc1	DENV2 CPE 26 (no result: Glyco luc inh, PglD inh, Rtt109 HAT inh)
Cc1cc(NC(=O)CCCn2nc([N+](=O)[O-])c(Cl)c2C)no1	Rtt109 HAT inh 52 (no result: PglD inh)
O=C(NCCc1ccccc1)C1CCN(S(=O)(=O)c2cccs2)CC1	none (no result: DENV2 CPE)
CC1CCN(c2nc(-c3cccnc3)nc3scc(-c4ccccc4)c23)CC1	none (no result: PglD inh)
C=CCOC(=O)C(=O)/C=C/c1ccc(OC)cc1	none (no result: Glyco luc inh, PglD inh, Rtt109 HAT inh)
C/C=C/c1ccc([C@@H]2[C@H]3CN(S(=O)(=O)c4ccc(OC)cc4)CCCCN3[C@H]2CO)cc1	none (no result: Glyco luc inh, DENV2 CPE, Rtt109 HAT inh)
CC(C)(C)S(=O)N1Cc2cc(C(=O)NCc3ccc4c(c3)OCO4)nc(-c3cccc(C#CCC4CCCC4)c3)c2[C@@H]1CCO (some centres undefined)	DENV2 CPE 49 (no result: Glyco luc inh, PglD inh, Rtt109 HAT inh)
O=C(Nc1ccc([N+](=O)[O-])cc1)N1CCc2ccccc2C1	DENV2 CPE 23.4
CCC(N=c1cc(-c2ccc(OC)c(OC)c2)oc2ccc(C)cc12)C(=O)O (centres undefined)	DENV2 CPE 21.6 (no result: PglD inh)
COc1cc(NC(=S)NCCC(c2ccccc2)c2ccccc2)cc(OC)c1	none (no result: PglD inh)
Cc1cc(C)cc(NC(=O)Cn2nnc(C(=O)NCc3cccs3)c2N)c1	DENV2 CPE 27.0 (no result: PglD inh)
C[C@H]1CN([C@@H](C)CO)S(=O)(=O)c2ccc(/C=C/c3ccccc3)cc2O[C@H]1CN(C)C(=O)c1ccncc1	none (no result: Glyco luc inh, Rtt109 HAT inh)
CCOC(=O)c1oc2ccc(S(=O)(=O)n3nc(-c4ccc(C)cc4)cc3N)cc2c1C	DENV2 CPE 89.7
COc1cccc(C#Cc2ccc3c(c2)[C@@H]2[C@@H](CCN2S(=O)(=O)c2ccccc2)[C@@H](CO)N3)c1	DENV2 CPE 45 (no result: Glyco luc inh, PglD inh, Rtt109 HAT inh)
C[C@H]1CN([C@@H](C)CO)C(=O)c2cccc(NC(=O)Nc3ccc(F)cc3)c2O[C@H]1CN(C)S(=O)(=O)c1ccc(F)cc1	none (no result: Glyco luc inh, Rtt109 HAT inh)
CCCNC(=O)N1CC2(CN(Cc3ccc(OC)cc3)C2)c2c(n(C)c3cc(OC)ccc23)[C@H]1CO	none (no result: Glyco luc inh, PglD inh, Rtt109 HAT inh)
O=C(Cc1cccc(C(F)(F)F)c1)Nc1ccc(S(=O)(=O)N2CCCC2)cc1	DENV2 CPE 79
CCCCCCC(=O)N(O)C1CC(=O)N(c2ccc(C)cc2)C1=O (centres undefined)	Glyco luc inh 38 (no result: DENV2 CPE)
CCCCS(=O)(=O)c1sc2nc(C)cc(C)c2c1N	Rtt109 HAT inh 54.9 (no result: DENV2 CPE)
CCCCCCCCCCCCOC1OC(CO)C(O)C(O)C1NC(C)=O (centres undefined)	DENV2 CPE 23.3
Cc1ccccc1S(=O)(=O)N1CC(=O)N2[C@H](CO)[C@@H](c3ccc(C#Cc4ccccc4)cc3)[C@@H]2C1	DENV2 CPE 29 (no result: Glyco luc inh, PglD inh, Rtt109 HAT inh)
Cc1cc(F)ccc1-c1cc(C(=O)NCC2CCCCC2)[nH]n1	none (no result: Rtt109 HAT inh)
Cc1ccc(N=C2NC(=O)/C(=C\c3ccsc3)S2)c(C)c1	DENV2 CPE 96.2
O=C1Cc2cc(S(=O)(=O)N3CCNCC3)ccc2N1	DENV2 CPE 34 (no result: PglD inh)
COc1cccc(S(=O)(=O)N2CC[C@@H]3[C@@H](CO)Nc4ccc(C#Cc5ccccc5)cc4[C@@H]32)c1	none (no result: Glyco luc inh, Rtt109 HAT inh)
Cc1noc(C)c1NC(=O)N(C)C[C@H]1OCCCC[C@H](C)Oc2ccc(NS(=O)(=O)c3ccc(Cl)cc3)cc2C(=O)N([C@@H](C)CO)C[C@@H]1C	none (no result: Glyco luc inh, Rtt109 HAT inh)
C[C@@H]1CCCCO[C@H](CN(C)S(=O)(=O)c2cccs2)[C@H](C)CN([C@@H](C)CO)C(=O)c2cc(NS(=O)(=O)c3ccc(Cl)cc3)ccc2O1	DENV2 CPE 31.4 (no result: Glyco luc inh, Rtt109 HAT inh)
COc1ccc(N2CCN(c3ncnc4scc(-c5ccc(C)cc5)c34)CC2)cc1	Rtt109 HAT inh 52
COc1ccc(OCC(O)CN2CCN(c3ccc(OC)cc3)CC2)cc1 (centres undefined)	none
N=c1oc2ccc(Br)cc2cc1C(=O)NCc1ccc(F)cc1	none
Oc1ccccc1C=NCC(O)c1ccccc1 (centres undefined)	DENV2 CPE 76.0
COc1cccc(CNC(=O)[C@H]2[C@H](CO)[C@H]3Cn4c(ccc(-c5ccncc5)c4=O)[C@H]3N2C)c1	DENV2 CPE 138 (no result: Glyco luc inh, Rtt109 HAT inh)

Assay outcomes from PubChem.
